Assay results published in PubChem BioAssay (Tox21).
“And” between values parts separate entries of the source, which are not always exact repeats. Equal values may be shown once. Inconclusive results are not listed. Where a call stands in place of a potency, no number is given. Values without a mark were called inactive. The source made the active and inactive calls. The call rests on the fitted dose curve; in most records, active means well fitted cell-killing curve with a large enough effect in the repeat runs; inconclusive means weak or mixed curves, or effect the other way; inactive means no such curve, though single readings can be large or run the other way.
Potency means the concentration at half of the fitted maximal effect.

Assay: qHTS assay to identify small molecule antagonists of the thyroid receptor (TR) signaling pathway - cell viability counter screen (AID 743064); further: nearly all actives have a fitted effect of over 50% in size
Conditions: GH3.TRE-Luc viability, CellTiter-Fluor, 24 h; series mostly up to 70.3 µM; activity change, negative = cytotoxic: at the top concentration
Source text: National Center for Advancing Translational Sciences [NCATS]
NIH Chemical Genomics Center [NCGC]
U.S. Environmental Protection Agency [EPA]
National Institutes of Environmental Health Sciences [NIEHS]
National Toxicology Program [NTP]
U.S. Food and Drug Administration [FDA]
Thyroid receptor (TR), a nuclear hormone receptor, plays an important role in development, proliferation, differentiation, metabolism, brain function, and cardiovascular system. […] To profile the Tox21 10K compound library in TR signaling, a cell-based GH3-TRE-Luc assay (GH3.TRE-Luc cell line, developed by the laboratory of Dr. Albertinka J. Murk, Wageningen University) was used to measure the inhibition of TR. GH3 (rat pituitary tumor) cells stably expressing a TR activity sensor consisting of two TR response elements and a luciferase reporter gene. The cytotoxicity of the Tox21 compound library against the GH3.TRE-Luc cell line was tested in parallel by measuring the cell viability using CellTiter-Fluor assay (Promega, Madison, WI) in the same wells.
Tox21 Assay Protocol Summary:
GH3.TRE-Luc cells were dispensed at 1500 cells/4 uL/well into 1536-well white solid bottom plates using a Multidrop Combi dispenser (Thermo Fisher Scientific Inc., Waltham, MA). After the assay plates were incubated at 37 C for 4 hours, 23 nL of library compound or DMSO controls was transferred to the assay plates by a pintool station (Kalypsys, San Diego, CA), followed by addition of 1 ul of T3 (1 nM, final concentration in the wells) to stimulate TR transactivation. The assay plates were incubated at 37 C for 23.5 h, and then 1 uL of CellTiter-Fluor reagent (Promega, Madision, WI) of measuring cytotoxicity was added to each well using a Bioraptr Flying Reagent Dispenser (FRD) workstation (Beckman Coulter, Indianapolis, IN, USA). The plates were incubated at 37C and 5% CO2 for additional 30 min, and fluorescence intensity was measured by a ViewLux plate reader (PerkinElmer, Shelton, CT).
For `O=C(O)c1ccc(C(=O)O)c(C(=O)O)c1`, the Potency was “inactive”.
For `C[C@]12CCC(=O)C=C1CC[C@@H]1[C@@H]2[C@@H](O)C[C@@]2(C)[C@H]1CC[C@]2(O)C(=O)CO`, the Potency was “inactive”.
In the case of `C=CC(=O)OCCC(=O)O`, the Potency is reported as “inactive”.
With `O=S(=O)(O)c1ccc(N=Nc2c(O)ccc3cc(S(=O)(=O)O)ccc23)cc1` the Potency was 30.8 µM (active) and 27.3 µM (active).
In the case of `C=C(C)C(=O)OCC(C)C`, the Potency is reported as “inactive”.
In the case of `CC(C)OC(=O)COc1ccc(Cl)cc1Cl`, the “activity change, negative = cytotoxic” value is reported as 0.689%.
For `CCCCCCCCCCCCCCCCO`, the “activity change, negative = cytotoxic” value was 29.4%.
With `C[Si]1(C)O[Si](C)(C)O[Si](C)(C)O[Si](C)(C)O1` the “activity change, negative = cytotoxic” value was 11.5%.
With `O=C(O)CCCCCCCCC(=O)O` the Potency was “inactive”.
For `Brc1ccc(Br)c(Br)c1`, the Potency was “inactive”.
For `COc1ccc(N)c(C)c1`, the “activity change, negative = cytotoxic” value was 8.46%.
For `CN(C)c1ccc(Cc2ccc(N(C)C)cc2)cc1`, the Potency was “inactive”.
For `COCCCN`, the Potency was “inactive”.
For `CC1(C)CC(N)CC(C)(CN)C1` (stereo not given), the Potency was “inactive”.
For `C=C(C)CNCC`, the Potency was “inactive”.
With `NCCCCCCN` the Potency was “inactive”.
In the case of `CCCCCCCCCCN`, the Potency is reported as “inactive”.
With `CCNc1cccc(C)c1` the Potency was “inactive”.
In the case of `Cc1ccc([N+](=O)[O-])cc1S(=O)(=O)O`, the Potency is reported as “inactive”.
In the case of `CN(C)c1ccc(O)c2c1C[C@H]1C[C@H]3[C@H](N(C)C)C(=O)C(C(N)=O)=C(O)[C@@]3(O)C(=O)C1=C2O`, the Potency is reported as “inactive”.
In the case of `COc1ccc(OC)cc1`, the Potency is reported as “inactive”.
In the case of `CCO[Si](CCC#N)(OCC)OCC`, the “activity change, negative = cytotoxic” value is reported as 18.8%.
With `CCCCCCCC=O` the “activity change, negative = cytotoxic” value was 21.7%.
With `CC1(C)NC(=O)NC1=O` the “activity change, negative = cytotoxic” value was 1.81% [at 95 µM].
With `CC1(C)S[C@@H]2[C@H](NC(=O)COc3ccccc3)C(=O)N2[C@H]1C(=O)O` the “activity change, negative = cytotoxic” value was 24.8%.
With `CC(=O)OCc1ccccc1` the Potency was “inactive”.
For `O=C(O)c1cc2ccccc2cc1O`, the Potency was “inactive”.
In the case of `CCCCC(C=O)CC` (stereo not given), the Potency is reported as “inactive”.
In the case of `CN/C(=C\[N+](=O)[O-])NCCSCc1csc(CN(C)C)n1`, the Potency is reported as “inactive”.
With `C=CCc1ccc(OC)c(OC)c1` the Potency was “inactive”.
In the case of `COc1ccc(CCC(C)=O)cc1`, the “activity change, negative = cytotoxic” value is reported as -9.87%.
In the case of `Cc1ccc(C(C)C)c(O)c1`, the Potency is reported as 61.1 µM (active).
With `CCCOC(=O)c1ccccc1` the “activity change, negative = cytotoxic” value was 21.7%.
With `O=C(O)c1ccc(S(=O)(=O)N(Cl)Cl)cc1` the Potency was “inactive”.
In the case of `CC(=O)c1ccc(O)cc1`, the Potency is reported as “inactive”.
With `CCCCCCCCCCCC(=O)OC` the Potency was “inactive”.
In the case of `NC(=S)NNC(N)=S`, the Potency is reported as “inactive”.
For `COc1ccc([N+](=O)[O-])cc1N`, the Potency was “inactive”.
With `CC(C)=CCl` the “activity change, negative = cytotoxic” value was 4.51%.
For `OC1C(O)C(O)C(O)C(O)C1O` (stereo not given), the Potency was “inactive”.
